# Experimental data reported in the supplement of paper PMC4466236.
# Over roughly 33,000 sequences, “E-score (dimensionless, -0.5 to 0.5)” has its median near -0.058; the highest 2% begin near 0.35. This excerpt belongs to a sample that is enriched for the highest values.
# Tested on: MvaT
# Test: PBM 8-mer E-score (mean of HK and ME arrays) (E-score (dimensionless, -0.5 to 0.5)); higher = stronger relative binding preference
# Experimental: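 Protein binding microarray: GST-tagged full-length MvaT (P. aeruginosa PAO1) bound to two universal double-stranded 60-mer arrays (ME and HK), each with a constant 25-mer primer and a variable 35-mer region covering all 8-mers. The 8-mer E-score (rank-based, range -0.5 to 0.5, >0.45 = specific binding) is the mean of the two arrays.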
row,Sequence,PBM 8-mer E-score
1,CAATTAGA,0.202
2,GCTTATTA,0.254
3,GAGGACTC,-0.279
4,AATAAAAG,0.309
5,GGACCCCA,-0.231
6,CTAAGTCA,-0.101
7,CAGTGTCC,-0.176
8,AAATAACT,0.375
9,ATAGTATG,0.21
10,AGAATATA,0.378
11,CTTGAACA,-0.0207
12,CAATGTAA,0.236
13,AACATAAA,0.286
14,CTCCACTC,-0.232
15,GAGTTATA,0.369
16,TGTATAAA,0.258
17,CTGAATAA,0.226
18,CATATACA,0.275
19,TGGATACA,-0.00533
20,ATTTAATC,0.346
21,AATATTTC,0.404
22,ACAGGGGT,-0.121
23,ACAAAATA,0.39
24,CTTGGACA,-0.17
25,AATTATCC,0.296

row,Sequence,PBM 8-mer E-score
1,CTATGTAC,0.112
2,CAGACAAA,0.0494
3,GATATTTA,0.326
4,GTGTATTA,0.276
5,AAGAAGAC,-0.0906
6,AAACCCTT,-0.0425
7,CAATACTC,0.106
8,TCTAGGCA,-0.16
9,GCTAGGAA,-0.167
10,TGCTTTAA,0.094
11,AATATTGC,0.307
12,ACTTGGTA,-0.109
13,ATAGTTAA,0.339
14,GAGCTGGC,-0.277
15,ACCTATGG,-0.149
16,AGTTTAAG,0.257
17,ATAATCTC,0.337
18,ACTACGCG,-0.0273
19,AAATGCCT,-0.0883
20,AGAAATAA,0.37
21,CCTGCCTC,-0.249
22,AGAATAAG,0.252
23,GCGTGGAC,-0.192
24,CCTAATAA,0.266
25,AATATGTA,0.365

row,Sequence,PBM 8-mer E-score
1,AGTATAAC,0.36
2,AACTTATA,0.415
3,CTATTAGC,0.136
4,GAACTTAA,0.263
5,ATATAAGC,0.311
6,AGGGAGAG,-0.161
7,ATATATGC,0.424
8,TAGCATCA,0.0156
9,CAGGACAC,-0.248
10,CAGTAGCC,-0.125
11,ACCTTGCG,-0.0997
12,TTATTAAA,0.409
13,TACATTAA,0.38
14,TTCATAAA,0.238
15,ACTGTAAT,0.351
16,GCAATTAA,0.324
17,AAAAATAG,0.0973
18,GGGTTGAC,-0.213
19,TAATATGA,0.354
20,TCCAGGCA,-0.215
21,ATAACTAG,0.27
22,GATTAATA,0.446
23,ATAAAAAT,0.293
24,ATTATTTA,0.44
25,TAAGTATA,0.282

row,Sequence,PBM 8-mer E-score
1,CGCAACCC,-0.0943
2,ATTATTTG,0.351
3,AGTTACTG,0.282
4,TGATTAAA,0.27
5,CGTAATCA,0.0215
6,GATTAACA,0.278
7,CTTAACTA,0.305
8,AGAATTTA,0.262
9,AACTAGGA,0.0115
10,CGAATTTA,0.157
11,GACAAATA,0.297
12,ACTAATAT,0.407
13,CAAAGTAA,0.216
14,AACAAAAT,0.35
15,GATTCAGA,-0.0136
16,AAGGTGGG,-0.155
17,AAATGTAG,0.0975
18,ATTGTTAA,0.393
19,ACTTATTA,0.416
20,CCTTATTC,0.189
21,CATAACTA,0.286
22,ACCTTATA,0.266
23,ACACTAAT,0.345
24,AGTGATCG,-0.118
25,CGCTTAGA,-0.0246

row,Sequence,PBM 8-mer E-score
1,GATAACTA,0.198
2,ACACGAGT,-0.0299
3,CAATTCTA,0.109
4,CTATAATC,0.295
5,CTAATTTA,0.389
6,CCAAACAC,0.111
7,GTAACTGA,0.199
8,TAATGTAA,0.373
9,AACATACA,0.36
10,TAAAAAAA,0.321
11,TAAGTTCA,0.353
12,TGTATACA,0.351
13,ATAATTAA,0.456
14,AATGACCG,-0.00123
15,CTGATACA,0.0751
16,CTACAATA,0.244
17,AATAGTTA,0.387
18,CATGAGAA,-0.0314
19,CTACATGC,-0.081
20,AAGTTCAA,0.398
21,TACCATAA,0.271
22,ATCGCCAT,0.016
23,AGACTTCC,-0.21
24,TTGGAAAA,0.114
25,GTAACTCA,0.116

row,Sequence,PBM 8-mer E-score
1,CCAGGCAC,-0.347
2,AAACAATG,0.201
3,CAATACAA,0.199
4,AAACTAAA,0.357
5,TTGAGAAA,0.135
6,GGAAATAA,0.31
7,ATCATCGG,-0.0977
8,AATTATGG,0.285
9,ATCTTTAG,0.14
10,CGTATTAA,0.35
11,CAATATAG,0.331
12,GTTTATCA,0.19
13,CCTAATGA,-0.254
14,ACTGGACG,-0.0771
15,GAGGGGAC,-0.373
16,CATTATGA,0.214
17,CATAAGTA,0.315
18,GATATTCA,0.0985
19,GGTATACA,0.201
20,GATAGGAA,-0.0142
21,AACTAATT,0.401
22,GCGGGGAA,-0.103
23,ATTCCTCA,0.129
24,CTATACAG,0.00215
25,ATATTTTG,0.319

row,Sequence,PBM 8-mer E-score
1,TAGTTATA,0.402
2,CTAAGCAC,-0.0271
3,AAGTTCCA,0.2
4,AGTTTTAT,0.351
5,CAGCTCGG,-0.199
6,ACATTAGG,0.0719
7,CATACGTA,-0.0616
8,AAATTGTA,0.267
9,ACACAACG,-0.0104
10,TAGGAAGA,0.048
11,ACTTTTTA,0.309
12,CGTGCGGA,-0.146
13,CCCGGTTA,0.00633
14,AACGGGCA,-0.142
15,ATTTTATC,0.202
16,GGACAGTA,-0.0349
17,TAAGTTAA,0.426
18,ATCAGTCG,-0.0941
19,CTATATTC,0.204
20,TATTATCA,0.404
21,GGGTGCGA,-0.091
22,CTCGCAGC,-0.11
23,GAATATGC,0.119
24,CTATAACA,0.297
25,GAATACTA,0.212

row,Sequence,PBM 8-mer E-score
1,CTGGGATA,-0.0515
2,AACACACA,0.187
3,TGATGGAA,0.0193
4,AAATTGCT,0.214
5,GCGATATA,0.361
6,ATCTTCCC,-0.117
7,AGTATTAA,0.328
8,CGGGAGAG,-0.265
9,AACCGTTG,-0.0901
10,GGGCCACC,-0.382
11,AAAGTGAT,0.155
12,GAAATTAC,0.247
13,AAACAAAG,0.192
14,TAATTAAA,0.447
15,AACACCCG,0.00525
16,AACTAAAG,0.202
17,GCCTAAAA,-0.0431
18,AAGTCGAT,-0.0445
19,TCATATAA,0.379
20,ATAACTCG,0.255
21,ACCTCTAC,-0.178
22,CTAGTATC,-0.0351
23,TGTAATAA,0.399
24,ACAGGTGC,-0.152
25,AATTAACG,0.28

row,Sequence,PBM 8-mer E-score
1,AGTAATGG,0.124
2,CCAAACGC,-0.0718
3,GCATAATA,0.339
4,AAAAAGAG,0.0446
5,CGCGTGAA,0.0803
6,CCGCGGCG,-0.0831
7,ATATAATG,0.402
8,ATATTGTG,0.251
9,GAAGCATA,0.00764
10,AAAGTTTC,0.296
11,GTTATAGA,0.222
12,GGTCGAAC,-0.0987
13,ATCTATAA,0.209
14,TCTTTTAA,0.296
15,ATAAGTTG,0.342
16,GGCGTCCA,-0.193
17,ATAATATA,0.475
18,AAGTTAGT,0.322
19,GAACTAAA,0.338
20,CGTAATAG,0.173
21,TATAATCA,0.389
22,AGCCGCCT,-0.243
23,AGATATAG,0.208
24,AATCGTGG,-0.0233
25,TCTTTAAA,0.227

row,Sequence,PBM 8-mer E-score
1,CTATAAAC,0.223
2,CCACGACA,0.011
3,TAAACTAA,0.34
4,GGTCCTCA,-0.193
5,GATAATCA,0.176
6,AGTTAACC,0.142
7,GGGGCCAA,-0.225
8,ACTTGCAA,0.123
9,AGTAGGAT,-0.047
10,CCTAATTC,0.0847
11,GATCTGAC,-0.0641
12,CATATTAA,0.418
13,ATTAATGA,0.363
14,ACAGATGA,-0.0583
15,AAACTATA,0.334
16,CTAATGCA,-0.0396
17,GAAGTTAA,0.317
18,GAGTAGAA,0.0154
19,GAAAAAAA,0.0648
20,CTTATAAC,0.352
21,TTAATAAA,0.432
22,GATTTACA,0.072
23,AGCTGAGC,-0.262
24,AATTATGA,0.317
25,AATATTCG,0.326

row,Sequence,PBM 8-mer E-score
1,ATTCGGTG,-0.00558
2,AATAATGT,0.408
3,GTACATGA,0.066
4,CGTAGGTA,-0.029
5,TATAACAA,0.355
6,ATAATGTC,0.337
7,ACATAATG,0.302
8,CCATTATA,0.302
9,ACAGGAAC,-0.0162
10,AACATATT,0.392
11,CGATTATA,0.292
12,ATTAATGC,0.341
13,AAAAGTTA,0.371
14,AATTCTAG,0.157
15,ATAACTTG,0.38
16,CTGCAGCC,-0.148
17,TAATACAA,0.397
18,TTTTAAAA,0.409
19,TCAGCCCA,-0.133
20,CGACCCAA,-0.0201
21,AATTAATA,0.449
22,ATATATTG,0.446
23,GAATTAAA,0.385
24,ACTGGATA,0.12
25,ATCATAAA,0.308

row,Sequence,PBM 8-mer E-score
1,GGAGTCAA,-0.134
2,ATAATACG,0.354
3,TAAAATTA,0.288
4,ATATAGAG,0.351
5,GCTATTAC,0.121
6,TAACATAA,0.303
7,ATTGTTAG,0.235
8,ACAATATG,0.262
9,AGCAAGAG,-0.0917
10,AATATCTC,0.253
11,ATCACTCG,0.0455
12,GTAGGCAA,-0.171
13,CATAGTTA,0.178
14,AAATAAAG,0.405
15,CGGTGGCA,-0.169
16,GATTAATC,0.317
17,CAAAATAA,0.343
18,AGTAATTA,0.421
19,AGATTATA,0.39
20,GGACCAAA,-0.139
21,CAATTATC,0.264
22,CAATAATG,0.322
23,ACTAAAAC,0.289
24,TCAAACGA,0.0344
25,ATATACAG,0.379

row,Sequence,PBM 8-mer E-score
1,AAATTTAT,0.384
2,TATTTACA,0.374
3,GTCGTGAA,-0.22
4,CCTATTAC,0.151
5,CTATGCAG,-0.146
6,ATACAAAT,0.35
7,GTATGAAA,0.222
8,AATAAATA,0.434
9,CATAAATG,0.112
10,CGTATATA,0.378
11,GAGTTCAA,0.174
12,CTACCCAC,-0.0554
13,GGATTTAA,0.283
14,GATAGTAA,0.284
15,CAATATCC,0.127
16,AAAAAATT,0.153
17,TCCCAACA,0.111
18,CACGGGGA,-0.0937
19,CGGTACTA,-0.0157
20,TGAGTTAA,0.272
21,AGAAAGAC,0.00959
22,ACTAATAG,0.199
23,GAATTTCA,0.108
24,ACTTTTAA,0.383
25,GTAAATAA,0.366

row,Sequence,PBM 8-mer E-score
1,AGCAGGAA,-0.195
2,GGTATAGA,0.08
3,TAACAATA,0.394
4,ATATTACC,0.293
5,ATGTTAAA,0.329
6,CTTTTCTC,-0.00236
7,CCAATTCA,-0.0716
8,AGGCACCA,-0.116
9,GAATATTC,0.349
10,CTCAAGGA,-0.151
11,ATGTTGGG,0.105
12,AGGTTAAA,0.0501
13,AAAGGTCC,-0.197
14,GAGATTTA,0.0378
15,ACGAGTAC,0.047
16,CAAGTAGA,0.141
17,AGATAAAG,0.0927
18,CCGCACGA,-0.13
19,TCCTACGA,-0.0392
20,CAAACCTA,0.0792
21,CTAATTAC,0.322
22,ATTATAGC,0.282
